Experimental findings from PubChem BioAssay (EPA / NIEHS) are described below.

The source made the active and inactive calls. How the source made its calls: active means hit-call score of the fitted dose curve at least 0.9, where 1 is the maximum; inactive means score below 0.9.

Read-out in the assay: MYC, MYC (gene 4609)
Description: LTEA_HepaRG_MYC: Life Technologies and Expression Analysis (LTEA) Assay for MYC using HepaRG (AID 2283518). Conditions: mRNA level, 48 h; actives raise or lower the signal. As for the experimental part:
LTEA_HepaRG is a cell based, multiplexed-readout assay that uses HepaRG, a human liver cell line, with measurements taken at 48 hours after chemical dosing on a 96-well plate.LTEA_HepaRG_MYC is one of 102 assay component(s) measured in the LTEA HepaRG cell culture assay. It is a marker of Cell proliferation, survival, death.Data from the assay component LTEA_HepaRG_MYC was analyzed into 1 endpoint. This assay endpoint, LTEA_HepaRG_MYC, was analyzed with bidirectional fitting relative to DMSO as the negative control and baseline of activity. Using a type of inducible reporter, measures of mRNA induction for gain or loss-of-signal activity can be used to understand regulation of transcription factor activity. To generalize the intended target to other relatable targets, this assay endpoint is annotated to the dna binding intended target family, where the subfamily is basic helix-loop-helix leucine zipper.
A total of 1060 chemcials from the ToxCast library were tested in eight-point concentration-response experiments. Cell culture and cytotoxicity assays were conducted at Thermo Fisher Scientific's Custom Services facility (Madison, WI). A single lot of human HepaRG cells (Thermo Fisher Scientific, Frederick, MD) was used for the cell culture experiments. 96-well format collagen type I coated plates of human HepaRG cells were prepared using established methods. Briefly, cryopreserved HepaRG cells were thawed, plated at a density of approximately 100,000 cells/well in HepaRG Thaw, Plate, and General Purpose media (HPRG770, Thermo Fisher Scientific), and incubated for 48 hours. 0.5% DMSO was selected as vehicle control to balance the requisite need of DMSO in HepaRG cultures to maintain differentiation (for example, baseline metabolism, proportions of hepatocytes vs. cholangiocytes), while enabling further hepatic receptor pathway activation (for example, PXR and CAR) in response to chemical exposure. 48 hours after plating, the culture medium was replaced with HepaRG Serum-Free Incudtion Media. Cells were exposed to each test chemical in duplicate and maintained in CO2 incubators for another 48 hours. Chemical plates were thawed to room temperature and 200x concentrations of treatment groups were prepared. 8-point conentration-reponse curves were made with the highest exposure at 100 uM, followed by half-log dilutions, all in 0.5% DMSO. Each test plate contained variouse controls, induction positive controls (1mM phenobarbital), cytotoxicity positive controls ([…] aflatoxin B1), vehicle controls (0.5% DMSO), and total lysis controls (0.5% DMSO). Cell morphology images were taken using an Essen IncuCyte FLR automated microscope, with six 96-well plates imaged in about 24 minutes. Images were captured and exported and JPEG files. Spent culture media was transfered to black-well plates for the LDH assay, and remaining media was sorted at -80 C for later use. Cells were treated with RLT buffer and frozen until shipped for gene expression analysis. Total RNA was isolated from the cell suspension in 75 uL of Buffer RLT (Qiagen, Germantown, MD 20874) by Quintiles/Expression Analysis (Durham, NC) using a custom isolation procedure. Total RNA from each plate well was transferred to a preamplification plate. Fluidigm's 96.96 Dynamic ArrayTM (Fluidigm, Amsterdam, the Netherlands) technology was used for gene expression analyses by quantitative reverse transcription polymerase chain reaction (qRT-PCR, performed by Quintiles/Expression Analysis, Durham, NC)89. Standard TaqManTM Assays (Applied Biosystems/ThermoFisher Scientific, Foster City, CA) were used to assess the expression of 93 genes selected based on their selectivity and sensitivity to important hepatic receptors known to be modulated by environmental chemicals; importance in human hepatocyte functionality; and hepatotoxicity. […]
Turning to `COC(=O)CCCCC(=O)OC`, the outcome was inactive.
For the compound `CCCCCCCCCCCCN1CCCC1=O`, the call was inactive.
For the compound `C=C(C)C(=O)OCCC(F)(F)C(F)(F)C(F)(F)C(F)(F)C(F)(F)C(F)(F)F`, the compound was classed as inactive.
In the case of `O=C(O)Cc1cc(I)c(Oc2cc(I)c(O)c(I)c2)c(I)c1`, the AC50 is 52 µM (active).
For `CN(C)C=O`, the compound was called inactive.
Consider `CC(C)(C)c1ccc(O)c(C(C)(C)C)c1`, for which the call was inactive.
On the same count and under the same terms, to `CCCOc1sc(C(=O)N2CCC(c3cc(CN)ccc3F)CC2)c(C)c1Br` belongs “inactive”.
Take `CC#C[C@]1(O)CC[C@H]2[C@@H]3CCC4=CC(=O)CCC4=C3[C@@H](c3ccc(N(C)C)cc3)C[C@@]21C`: the AC50 was 50 µM (active).
`O=[N+]([O-])c1ccc(O)cc1`: the outcome was inactive.
Turning to `OCCC(F)(F)C(F)(F)C(F)(F)C(F)(F)C(F)(F)C(F)(F)F`, the compound was classed as inactive.
As to `CCCCCCC(=O)O`, the compound was classed as inactive.
On to `Nc1cccc2c(N)cccc12`, for which the compound was classed as inactive.
Still for that read-out and setting: for `CCCCC(CC)COC(=O)CCCCC(=O)OCc1ccccc1` (stereo not given) the value was “inactive”.
On the same count and under the same terms, to `c1ccc2c(c1)Cc1ccccc1-2` belongs “inactive”; to `CCCOC(=O)c1ccc(O)cc1`, “inactive”.
On to `COCC(C)OCC(C)O` (stereo not given), for which the outcome was inactive.
Still for that read-out and setting: to `CC(C)CCCCCCOC(=O)CCCCC(=O)OCCCCCCC(C)C` belongs “inactive”; to `CC(C)(C)CC(C)(C)c1ccc(O)c(-n2nc3ccccc3n2)c1`, “inactive”.
For `CCCCCCCCCCCCc1ccccc1S(=O)(=O)O`, the AC50 is 37.8 µM (active).
`OCCC(F)(F)C(F)(F)C(F)(F)C(F)(F)C(F)(F)C(F)(F)C(F)(F)C(F)(F)F`: the compound was classed as inactive.
Take `C[C@@H]1C[C@H]2[C@@H]3CCC4=CC(=O)C=C[C@]4(C)[C@@]3(F)[C@@H](O)C[C@]2(C)[C@@]1(O)C(=O)COP(=O)(O)O`: the compound was classed as inactive.
Consider `CC1=C(/C=C/C(C)=C/C=C/C(C)=C/C(=O)O)C(C)(C)CCC1`, for which the AC50 is 22.7 µM (active).
`CN1CCC[C@H]1c1cccnc1`: the result was inactive.
In the case of `CCC(=C(c1ccc(O)cc1)c1ccc(OCCN(C)C)cc1)c1ccccc1`, the AC50 is 77.7 µM (active).
With `Oc1cc2ccccc2c2ccccc12`, the result was inactive.
In the case of `COCC(C)O` (stereo not given), the result was inactive.
For `CCCCCCCCC(=O)O`, the outcome was inactive.
`OC1CCCCC1`: the call was inactive.
For `CCC(C)(C)C1CCC(O)CC1` (stereo not given), the compound was called inactive.
Still for that read-out and setting: for `O=c1c(-c2ccc(O)cc2)coc2cc(O)ccc12` the value was “inactive”; for `O=C(O)c1ccccc1C(c1ccc(O)cc1)c1ccc(O)cc1`, “inactive”; for `CC(C)(C)c1cc(C(C)(C)C)c(O)c(C(C)(C)C)c1`, “inactive”.
`CC(=O)NC1(c2cccc(F)c2)CCN(CC[C@@]2(c3ccc(Cl)c(Cl)c3)CN(c3ccccc3)C(=O)CO2)CC1`: the result was inactive.
Same read-out and setting: to `CC(O)CO` (stereo not given) belongs “inactive”.
As to `c1ccc2c(c1)ccc1ccccc12`, the compound was classed as inactive.
As to `CC[C@H](c1ccc(O)cc1)[C@@H](CC)c1ccc(O)cc1`, the outcome was inactive.
Turning to `CCCCCCCC(=O)O`, the outcome was inactive.
For the compound `CCc1ccc(CCOc2ccc(CC3SC(=O)NC3=O)cc2)nc1` (stereo not given), the AC50 was 80.8 µM (active).
Regarding `CC(=O)CC(C)(C)O`, the half-maximal activity concentration (AC50) was 0.118 µM (active).
As for `CCCCC(CC)COC(=O)CCCCC(=O)OCC(CC)CCCC` (stereo not given), the call was inactive.
